Consider two compounds from PubChem BioAssay (NCATS).

Records with an inconclusive call do not appear. Values without a mark were called inactive. The call rests on the fitted dose curve; in most records, active means well fitted inhibition curve with a large enough effect; inconclusive means small, poorly fitted or top-dose-only effect; inactive means flat fitted curve, though single readings scatter.

In the assay the test system is Zika virus NS2B-NS3 protease. As to the kind of experiment: Primary screen GU AMC qHTS for Zika virus inhibitors (AID 1347154).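 Further: 0% = no-inhibitor control and -100% = no-enzyme control; nearly all actives have a fitted effect of over 70% in size.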 Summed up:
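Unlinked Zika NS2B hydrophilic domain/NS3 protease domain noncovalent complex (25 nM final) in 10 mM Tris-HCl pH 8.0, 0.01% Tween 20, with AMC peptide substrate. Fluorescence (ex 340, em 450 nm) change over 15 min, room temperature; percent inhibition fitted to 4-parameter Hill equation.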

As for `Nc1nc2c([nH]c(=O)n2[C@@H]2O[C@H](CO)[C@@H](O)[C@H]2O)c(=O)[nH]1`, the activity change, negative = inhibition was 7.35% [at 6.83 µM]. The value for `CCCCC/C=C\C[C@@H](O)/C=C/C=C/C=C\[C@@H](O)CCCC(=O)O` was 25.7% [at 0.59 µM].
